# Test results from paper PMC12751014, “Non-Catalytic Inhibitors of the p38/MK2 Interface: Repurposing Approved Drugs to Target Neuroinflammation in Alzheimer’s Disease” (Journal of Medicinal Chemistry, 2025).
# Hit rate of the full screen: of about 1,900 compounds, about 50 (3%) showed an effect of 50% or more. This excerpt belongs to a sample that is enriched for strong results.
# Target: p38/MK2 protein–protein interaction (VF-p38α / GST-MK2) (Homo sapiens, UniProt Q16539)
# Test: primary screen, percent of control activity; higher = less effect of the substance
# Parameters: species or system HEK293T cell lysate transfected with VF-p38α and GST-MK2; unclear (methods say 'quintuplet replicates')
# Procedure: The TR-FRET assay was conducted in a 1536-well plate (Corning, catalog no. 3724) with HEK293T cell lysate transfected with VF-p38α and GST-MK2. Cell-lysate concentration was optimized with a titration experiment. Anti-Flag-Tb and anti-GST-d2 antibodies (Revvity, catalog no. 61FGBTLB) were used to couple p38α and MK2, respectively. A multiple-drop Combi dispenser (Thermo Scientific) combined reaction mixtures in quintuplet replicates. The TR-FRET signals were measured using a BMG Labtech PHERAstar FSX plate reader and normalized to the percent of DMSO control.
# Sequence of p38/MK2 protein–protein interaction (VF-p38α / GST-MK2) (Q16539 2-360 limits assumed): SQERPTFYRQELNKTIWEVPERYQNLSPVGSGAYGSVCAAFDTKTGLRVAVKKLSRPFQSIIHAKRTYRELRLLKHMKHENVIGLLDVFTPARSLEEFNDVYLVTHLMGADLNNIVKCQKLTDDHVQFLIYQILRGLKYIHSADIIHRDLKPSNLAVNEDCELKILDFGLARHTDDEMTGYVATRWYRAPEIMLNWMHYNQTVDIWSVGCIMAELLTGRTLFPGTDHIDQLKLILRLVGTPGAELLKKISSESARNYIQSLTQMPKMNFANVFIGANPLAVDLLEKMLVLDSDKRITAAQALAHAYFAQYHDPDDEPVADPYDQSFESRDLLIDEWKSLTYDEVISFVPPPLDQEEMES
row,Compound,Pct of control [%]
1,Cc1c(CN2CCN(C(=O)C(C)O)CC2)sc2c(N3CCOCC3)nc(-c3cnc(N)nc3)nc12 (stereo not drawn),96.8
2,Cc1cc(=O)[nH]c(=S)[nH]1,101
3,CN(C)C1C(=O)C(C(N)=O)=C(O)C2(O)C(=O)C3=C(O)c4c(O)cccc4C(C)(O)C3C(O)C12.O.O (stereo not drawn),48.8
4,CNCc1ccc(C)c(NC(=O)c2ccc(Nc3nc(-c4ccccc4)c4ccccc4n3)cc2)c1,120
5,CC(NC(=O)C(O)c1cc(F)cc(F)c1)C(=O)NC1C(=O)N(C)c2ccccc2-c2ccccc21 (stereo not drawn),105
6,O=c1c(O)c(-c2cc(O)c(O)c(O)c2)oc2cc(O)cc(O)c12,43.2
7,C[C@@H]1C/C=C/C=C/C=C/C=C/[C@H](O[C@@H]2O[C@H](C)[C@@H](O)[C@H](N)[C@@H]2O)C[C@@H]2O[C@](O)(C[C@@H](O)C[C@H]3O[C@@H]3/C=C/C(=O)O1)C[C@H](O)[C@H]2C(=O)O,97.8
8,O=c1c2ccccc2nc2n1CCc1c-2[nH]c2ccccc12,100
9,CN1CCN(c2nc(C3=C(c4c[nH]c5ccccc45)C(=O)NC3=O)c3ccccc3n2)CC1,109
10,CN(C)CCCN1c2ccccc2Sc2ccc(C(F)(F)F)cc21.Cl,95.7
11,Nc1ncnc2c1ncn2[C@@H]1O[C@H](CO)[C@@H](O)[C@@H]1O [S1784],91.5
12,CS(=O)(=O)c1ccc(C2=C(c3ccccc3)C(=O)OC2)cc1,26.5
13,COc1ccc(S(=O)(=O)N(C(C)=O)c2ccccc2C=Cc2cc[n+]([O-])cc2)cc1,89.4
14,COC1CCN(C(=O)c2cc(Cc3n[nH]c(=O)c4ccccc34)ccc2F)CC1,95.8
15,COc1ccc(COc2cc3oc(=O)c4cc(C(C)O)ccc4c3cc2OC)cc1 (stereo not drawn),78.7
16,CCOC(=O)n1ccn(C)c1=S,98.2
17,CCn1cc(C(=O)O)c(=O)c2ccc(C)nc21,103
18,CCC(C)n1ncn(-c2ccc(N3CCN(c4ccc(OCC5COC(Cn6cncn6)(c6ccc(Cl)cc6Cl)O5)cc4)CC3)cc2)c1=O (stereo not drawn),88.6
19,CCCNC(C)C(=O)Nc1c(C)csc1C(=O)OC.Cl (stereo not drawn),99.8
20,N#CC(=Cc1ccc(O)c(O)c1)C(=O)NCc1ccccc1,95.3

row,Compound,Pct of control [%]
1,CC1(C)CCC(C)(C)c2cc(NC(=O)c3ccc(C(=O)O)cc3)ccc21,92.2
2,Nc1ccc(-c2ccc3ncc4ccc(=O)n(-c5cccc(C(F)(F)F)c5)c4c3c2)cn1,87.9
3,CCCCCCOC(=O)N=C(N)c1ccc(NCc2nc3cc(C(=O)N(CCC(=O)OCC)c4ccccn4)ccc3n2C)cc1,94.2
4,O=C1C(Cl)=C(N2CCOCC2)C(=O)N1c1ccc(Cl)c(Cl)c1,35.9
5,COc1ccc(C2CC(=O)c3c(O)cc(O)cc3O2)cc1O (stereo not drawn),90.9
6,Nc1nccc(Oc2ccc(NC(=O)c3c[nH]cc(-c4ccc(F)cc4)c3=O)cc2F)c1Cl,73.2
7,CC1CN(CC(=O)Nc2ccc3c(c2)Cc2cccc(-c4cc(=O)cc(N5CCOCC5)o4)c2S3)CC(C)O1 (stereo not drawn),82.7
8,Nc1cccc(-c2cc3c(Oc4cccc(O)c4)ncnc3[nH]2)c1,90.3
9,Cc1cc(-c2ncc(CC(=O)Nc3ccc(-c4cnccn4)cn3)cc2C)ccn1,98
10,O=[N+]([O-])C=Cc1ccc2c(c1)OCO2,40.3
11,CC1OC(Oc2c(-c3cc(O)c(O)c(O)c3)oc3cc(O)cc(O)c3c2=O)C(O)C(O)C1O (stereo not drawn),74
12,CN1CCc2cccc3c2C1Cc1ccc(O)c(O)c1-3.CN1CCc2cccc3c2C1Cc1ccc(O)c(O)c1-3.Cl.Cl.O (stereo not drawn),44.4
13,CCCCCCCCCCCC1=C(O)C(=O)C=C(O)C1=O,42
14,COc1ccc2cccc(CCNC(C)=O)c2c1,90.6
15,CCOC(=O)c1ccc(C#Cc2ccc3c(c2)C(C)(C)CCS3)nc1,106
16,CC(C)Oc1ccc(-c2cnc3c(-c4ccnc5ccccc45)cnn3c2)cc1,89.1
17,NC(=O)N1c2ccccc2C=Cc2ccccc21,93.5
18,CC(=O)Nc1nc2c(Oc3cc(-c4ccc(C(F)(F)F)cc4)ncn3)cccc2s1,108
19,O=S(=O)(CC1CS1)c1ccc(Oc2ccccc2)cc1 (stereo not drawn),95
